Drawing on PubChem BioAssay (NCATS), this text covers max response, outcome and Potency for 32 compounds.

Values joined by “and” are separate entries in the source; they are usually repeats but may differ in a detail not shown here. Equal values may be shown once. Records with an inconclusive call do not appear. Active and inactive are the calls of the source. Calls follow the shape of the dose curve; as a rule, active = well fitted inhibition curve with a large enough effect; inconclusive = small, poorly fitted or top-dose-only effect; inactive = flat fitted curve, though single readings scatter.
% is scaled to controls: 0 for no effect and ±100 for the full control effect; potency is read from the fitted curve at half-maximal effect.

This experiment has as its system HaCat. Nature of the experiment: Cytotoxic Profiling of Annotated Libraries Using Quantitative High-Throughput Screening (AID 1296008). Also: nearly all actives have a fitted effect of over 60% in size. To be noted: Five cell lines viability, CellTiter-Glo ATP luminescence, 48-72 h; max response: active compounds read low. The text has this: Cell-based phenotypic screening is a commonly used approach to discover biological pathways, novel drug targets, chemical probes and high-quality hit-to-lead molecules. Many hits identified from high-throughput screening campaign are ruled out through a series of follow-up potency, selectivity/specificity, and cytotoxicity assays. Prioritization of molecules with little or no cytotoxicity for a more in-depth downstream evaluation influence the future direction of projects, so cytotoxicity profiling of the screening libraries at early stage is essential for increasing the likelihood of candidate success. […] For the annotated library, we also examined the primary targets and mechanistic pathways regularly associated with cell death. To our knowledge, this is the first study to use high-throughput screening to profile large libraries for cytotoxicity assessment in both normal and cancer cell lines. In summary, the results generated here constitutes a valuable resource for the scientific community and provides insight on identifying cytotoxic compounds with particular mechanisms of action, and prioritizing compounds with suitable cytotoxicity profile for further evaluation.
A pintool (Kalypsys) was used to transfer 23 nL of compound solution to the 1536-well assay plates. After 48 or 72 hr incubation at 37 degree Celsius, 5% CO2 and 95% humidity, 2.5 uL of CellTiter-Glo (Promega) was dispensed into each well using a dispenser (Aspect Automation, St. Paul, MN) with solenoid valves (Lee Valves, Westbrook CT). Plates were left at room temperature for 10 min before imaging the ATP-coupled luminescence using a ViewLux microplate imager (PerkinElmer, Waltham, MA).
As for `S=C(NCc1ccc2c(c1)OCO2)N1CCN(c2ncnc3c2oc2ccccc23)CC1`, the max response is -0.756% (inactive) and -9.04% (inactive).
`CCc1cncnc1N1CCN(Cc2nc3ccc(C(F)(F)F)cc3[nH]2)CC1`: the max response was -29.7% (inactive).
Regarding `OC(CN1CCC(Cc2ccc(F)cc2)CC1)c1ccc(Cl)cc1` (stereo unspecified), the max response is 0.0814% (inactive) and the compound was called inactive.
Take `c1ccc([C@H]2CN3CCSC3=N2)cc1`: the max response is 1.22% (inactive) and the compound was classed as inactive.
Take `Cc1[nH]c(=O)c(C#N)cc1-c1ccncc1`: the max response was 4.3% (inactive) and 4.05% (inactive) and -9.78% (inactive).
With `O=C(NOC[C@H](O)CO)c1ccc(F)c(F)c1Nc1ccc(I)cc1F`, the Potency is 8.33 µM (active) and 23.1 nM (active).
With `Cc1csc(NC(=O)c2sc3nc4c(c(C(F)(F)F)c3c2N)CCC4)n1`, the compound was called inactive and the max response is -0.44% (inactive).
With `C[C@]1(c2nc3c(C(N)=O)cccc3[nH]2)CCCN1`, the max response was -38.2% (inactive).
On the same count and under the same terms, the figure for `O=S(=O)(N=Cc1c(O)ccc2ccccc12)c1cccs1` is -24.1% (inactive).
As to `Fc1ccc(Cl)cc1-c1nc(Nc2ccncc2)c2nccnc2n1`, the result was inactive.
In the case of `Nc1nccc(-c2ccc3noc(-c4ccc(Cl)cc4)c3c2)n1`, the max response is -32.6% (inactive).
Consider `COc1ccc(-c2oc3cc(OC)ccc3c2C(=O)c2ccc(C#N)cc2)cc1`, for which the compound was called inactive.
Same read-out and setting: the entry for `N=c1nc(N2CCCCC2)cc(N)n1O` is “inactive”.
Take `OCCC#Cc1nc(-c2ccc(F)cc2)c(-c2ccncc2)n1CCCc1ccccc1`: the max response was 4.71% (inactive).
For `Cc1cc2c(F)c(Oc3ncnn4cc(OC[C@@H](C)O)c(C)c34)ccc2[nH]1`, the max response is -13.8% (inactive).
For the compound `COc1ccccc1[C@H](c1cccc2ccccc12)[C@@](C)(C#N)C(=O)N1CCC(c2cccc(C(F)(F)F)c2)CC1`, the max response is -11.9% (inactive).
Regarding `O=C1CCC(N2C(=O)c3ccccc3C2=O)C(=O)N1` (stereo unspecified), the max response is 2.55% (inactive) and the call was inactive.
For `C[C@@H]1CN(Cc2ccc(F)cc2)[C@@H](C)CN1C(=O)c1cc2c(C(=O)C(=O)N(C)C)cn(C)c2cc1Cl`, in that order: -4.64% (inactive) and “inactive”.
With `NC(N)=NC(=O)c1nc(Cl)c(N)nc1N`, the max response was -3.73% (inactive) and the compound was called inactive.
As for `COc1cc2nccc(Oc3ccc(NC(=O)NC4CC4)c(Cl)c3)c2cc1C(N)=O`, the max response is -5.23% (inactive) and -15.3% (inactive).
Consider `COCCNCCCn1c(C(=O)CF)c(-c2ccc(C)cc2)c2c(N)ncnc21`, for which the max response is -0.681% (inactive).
On to `CCN(CC)CCCC(C)Nc1nc(C)cc(Nc2ccc3nc(C)cc(N)c3c2)n1` (stereo unspecified), for which the compound was classed as inactive.
Turning to `CCCCCCCc1ccc(CCc2cccc(O)c2C(=O)O)cc1`, the outcome was inactive.
On to `CC(=O)NC(C)c1ccc(Oc2ccc(OC(C)C)cc2)cc1` (stereo unspecified), for which the max response was -3.76% (inactive).
With `Cn1c(=O)c(F)c(Nc2ccc(I)cc2F)c2c(=O)n(C[C@@H](O)CO)cnc21`, the Potency is 833 nM (active).
As for `Cc1cnc(NC(=O)C2=C(O)c3ccccc3S(=O)(=O)N2C)s1`, the call was inactive.
`C1COC(NC(C2CC2)C2CC2)=N1`: the max response is 1.37% (inactive) and -11.9% (inactive).
Take `Cc1ccc(-n2nc(C(C)(C)C)cc2NC(=O)Nc2ccc(OCCN3CCOCC3)c3ccccc23)cc1`: the max response is -3.92% (inactive) and the compound was called inactive.
Consider `O=C1[C@H](Cc2ccc(O)cc2)N2C(=O)CCN(C(=O)NCc3ccccc3)[C@H]2CN1Cc1cccc2ccccc12`, for which the Potency was 2960 nM (active).
As to `CN(C(=O)c1ccc(F)cc1C(F)(F)F)C1CCN(c2nnc(-c3ccnn3C)c3ccccc23)CC1`, the compound was called inactive and the max response is -6.53% (inactive).
For `CCn1c(-c2nonc2N)nc2c(C#CC(C)(C)O)ncc(OC[C@H]3CCCNC3)c21`, the compound was called inactive.
Regarding `Nc1nc2ccc(OC(F)(F)F)cc2s1`, the result was inactive and the max response is -58.3% (inactive).
